Peg3 prom inh – inhibitors of Peg3 promoter | HeLa PEG-Prom luciferase reporter, luminescence, overnight | actives 1.7% (n = 360,000) | inhibition, % at 20 µM;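 active = inhibition of at least 50% at 20 µM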
HSP90 inh – HSP90 refolding inhibition in rabbit reticulocyte lysate. luciferase refolding luminescence, 3 h. inhibition, % at 5.6 µM. actives 0.91% (n = 290,000). AID 1789;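 active = inhibition above the screen-wide mean plus 3 SD, computed separately per campaign, cut at about 16% in these data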;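 note: inhibitors lower the luminescence because luciferase stays unfolded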
LGR2 inh – Drosophila LGR2 receptor signaling inhibition. inhibition, % at 9.99 µM. HEK293 LGR2, CRE-luciferase, bursicon-stimulated, 4 h. actives 0.35% (n = 380,000);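 active = drop in luminescence signal, shown as inhibition above about 50% in the replicate tests, limit read from the data, passing the limit was not always enough; inconclusive = probably only some replicates passing the limit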;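 note: agonist challenge used bursicon conditioned medium at about half maximal strength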
KKLEB tox – CF airway cell cytotoxicity counter-screen; KKLEB CF airway cells viability, ATPlite luminescence, overnight; hits give low values; cells stimulated with P. aeruginosa culture filtrate; AID 602141; actives 0.36% (n = 360,000); activity change (cytotoxicity), % at 5 µM;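 active = corrected activity change at or below -50% at 5 µM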
Mdm2 MdmX PPI – inhibitors of human Mdm2/MdmX interaction; O15151+Q00987; SaOS-2 split-luciferase Mdm2/MdmX complementation, luminescence; inhibition, % at 8 µM; actives 3% (n = 330,000); AID 485346;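 active = inhibition of at least 50% at 8 µM in the primary screen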
CF NFkB block – inhibitors of cystic fibrosis induced NF-kB. KKLEB NF-kB-GFP reporter, PAF-induced, GFP fluorescence overnight. inhibition, % at 5 µM. actives 0.86% (n = 360,000);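 active = at least 50% inhibition at 5 µM, scaled per plate between neutral and stimulator controls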;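 note: PAF is a Pseudomonas aeruginosa culture filtrate used as stimulus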
HSP90 confirm – HSP90 inhibition, confirmation assay | shares compounds with HSP90 inh | rabbit reticulocyte lysate, luciferase refolding luminescence, 3 h | inhibition, % at 5.9 µM | actives 64% (n = 2,300) | AID 1846; in the data active = inhibition above about 18%
FLuc counter – firefly luciferase inhibition, HSP90 counter-screen; AID 1847; purified native firefly luciferase, luminescence; shares compounds with HSP90 inh; inhibition, % at 5.9 µM; actives 48% (n = 2,300);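 active = inhibition above the mean inhibition of all tested sample wells plus 3 SD, cut at about 10% in these data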
Target sequence (P08659 whole entry, looked up): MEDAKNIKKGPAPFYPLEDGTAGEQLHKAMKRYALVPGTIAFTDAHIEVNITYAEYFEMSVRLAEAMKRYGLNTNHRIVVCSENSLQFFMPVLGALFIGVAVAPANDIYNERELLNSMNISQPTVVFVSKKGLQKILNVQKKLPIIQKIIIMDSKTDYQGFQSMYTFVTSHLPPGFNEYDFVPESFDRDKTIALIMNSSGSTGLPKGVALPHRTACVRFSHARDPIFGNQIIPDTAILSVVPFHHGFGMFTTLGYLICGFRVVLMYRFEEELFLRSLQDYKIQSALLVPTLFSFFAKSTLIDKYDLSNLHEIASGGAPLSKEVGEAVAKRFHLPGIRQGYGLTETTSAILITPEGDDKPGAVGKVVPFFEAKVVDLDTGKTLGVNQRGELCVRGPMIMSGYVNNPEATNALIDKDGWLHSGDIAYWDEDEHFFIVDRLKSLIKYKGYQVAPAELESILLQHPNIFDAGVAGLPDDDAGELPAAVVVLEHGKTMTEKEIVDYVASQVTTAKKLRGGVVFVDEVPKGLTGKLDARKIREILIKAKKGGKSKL
Hits are given with their value; i = inactive; ? = inconclusive; nt = no result given. This is a sample that favours compounds with a hit; in the whole collection about 3.6% have one here.

SMILES	Peg3 prom inh	HSP90 inh	LGR2 inh	KKLEB tox	Mdm2 MdmX PPI	CF NFkB block	HSP90 confirm	FLuc counter
Cc1ccc(OCc2ccc(C(=O)O)o2)cc1C	i	70	i	i	i	i	71	i
CC[C@H](C)[C@@H](NC(=O)O[C@@H]1C(=O)c2cc(OC)ccc2O[C@H]1c1ccc(OC)c(Br)c1)C(=O)OC	i	i	nt	i	i	i	nt	nt
C/C=C/c1ccc2c(c1)O[C@@H](CN(C)C(=O)C1CC1)[C@H](C)CN([C@H](C)CO)S2(=O)=O	nt	nt	i	nt	nt	nt	nt	nt
O=C(C[C@H]1CC[C@H](NC(=O)c2ccncc2)[C@H](CO)O1)NCC1CCCCC1	nt	nt	i	nt	nt	nt	nt	nt
COc1ccccc1S(=O)(=O)N[C@@H]1CC[C@H](CCNC(=O)C2CCC2)O[C@H]1CO	nt	nt	i	nt	nt	nt	nt	nt
CC(C)C(=O)Nc1nc2c(ncn2C2CC(O)C(CO)O2)c(=O)[nH]1 (configuration not stated)	i	34.1	i	i	i	i	i	i
Cc1noc(C)c1NC(=O)Nc1ccc2c(c1)C(=O)N([C@H](C)CO)C[C@@H](C)[C@@H](CN(C)Cc1ccncc1)O2	nt	nt	i	nt	nt	nt	nt	nt
Cc1cc(COc2ccccc2)oc1C(=O)O	i	69	i	i	i	i	84	50
Cc1ccc(-n2cc(-c3ccccc3)c3c(N4CCN(C)CC4)ncnc32)cc1	i	i	i	i	i	i	nt	nt
CC1CN(C(=O)CCC(=O)NCc2ccccc2)c2cc(Cl)ccc2O1 (configuration not stated)	i	66.8	i	i	i	i	nt	nt
Cc1ccc(N2C(=O)CSC2c2ccc3c(c2)OCO3)cc1 (configuration not stated)	i	i	i	i	i	i	nt	nt
C[C@H]1CN([C@@H](C)CO)C(=O)c2cccc(NC(=O)c3nc4ccccc4s3)c2O[C@@H]1CN(C)S(=O)(=O)c1ccc(F)cc1	nt	nt	i	nt	nt	nt	nt	nt
O=C(C[C@@H]1CC[C@H]2[C@@H](COC[C@H](O)CN2S(=O)(=O)c2ccc(Cl)cc2)O1)NCCN1CCCCC1	nt	nt	i	nt	nt	nt	nt	nt
C[C@@H]1CN([C@H](C)CO)C(=O)c2cc(-c3ccncc3)cnc2O[C@H]1CN(C)C(=O)c1ccncc1	nt	nt	i	nt	nt	nt	nt	nt
CC=Cc1ccc2n(c1=O)C[C@@H]1[C@@H](CO)[C@H](C(=O)NCc3ccc(F)cc3)[C@H]2N1CCC (mixture of isomers)	nt	nt	i	nt	nt	nt	nt	nt
CC(C)(C)c1ccc(-c2nc(-c3ccncc3)no2)cc1	i	20	?	i	i	i	33	32
CCOc1ccc(C(CN2CCOCC2)C(C)=O)cc1OC (configuration not stated)	58.4	nt	i	i	nt	i	nt	nt
O=C(Nc1cc(F)cc(F)c1)c1ccc(NCCc2ccccc2)c([N+](=O)[O-])c1	i	i	i	i	i	i	nt	nt
O=C(Nc1nccs1)c1cn2ccccc2n1	i	33	i	i	i	i	54	43
O=C(/C=C\Nc1ccccn1)c1ccc(Cl)cc1	i	39	nt	i	i	i	80	73
Cc1[nH]n(-c2ccccc2)c(=O)c1C(c1cccc([N+](=O)[O-])c1O)c1c(C)[nH]n(-c2ccccc2)c1=O	i	24	i	i	i	i	i	i
O=C(C[C@@H]1C=C[C@H](NC(=O)C2CC2)[C@H](CO)O1)NCCCN1CCOCC1	nt	nt	i	nt	nt	nt	nt	nt
C[C@@H]1CN([C@H](C)CO)C(=O)c2cc(C3=CCCCC3)cnc2O[C@H]1CN(C)C(=O)Cc1ccncc1	nt	nt	i	nt	nt	nt	nt	nt
CCCC(C(=O)NCCC(C)C)N(Cc1ccccc1Cl)C(=O)c1snc(C(N)=O)c1N (configuration not stated)	i	17	i	i	i	i	i	i
CC(C)c1ccc(OCc2ccc(C(=O)N3CCCC3)o2)cc1	i	17	i	i	i	i	24	i
SMILES	Peg3 prom inh	HSP90 inh	LGR2 inh	KKLEB tox	Mdm2 MdmX PPI	CF NFkB block	HSP90 confirm	FLuc counter
Cc1ccc(Nc2nc(-c3sc(N)nc3C)cs2)cc1	i	39	i	i	i	i	i	i
Cc1ccc(-c2nc3cc(NC(=O)C(C)C)ccc3o2)cc1C	i	33.9	nt	i	i	i	52.9	54.1
C[C@@H]1CCCCO[C@H](CN(C)C(=O)Nc2ccc3c(c2)OCO3)[C@@H](C)CN([C@@H](C)CO)C(=O)c2cc(NS(=O)(=O)c3cn(C)cn3)ccc2O1	nt	nt	i	nt	nt	nt	nt	nt
O=C(Nc1ccc2c(c1)OCCO2)Nc1ccc2c(c1)OCO2	i	19	i	i	i	i	41	30
O=C(O)CCCNc1cc(N2CCC3(CC2)OCCO3)c2noc3c2c1C(=O)c1ccccc1-3	nt	31	nt	nt	i	nt	30	29
COc1cccc(C#Cc2ccc([C@@H]3[C@H](CO)N4C(=O)CN(C(=O)Cc5cccnc5)C[C@@H]34)cc2)c1	nt	nt	i	nt	nt	nt	nt	nt
Cn1cccc1C(=O)NCCc1ccccc1	i	19	i	i	i	i	39	26
Cc1ncc(CO)c2cc(S(=O)(=O)c3ccc(F)cc3)c(=O)oc12	i	i	i	i	i	i	nt	nt
C[C@@H]1CN([C@H](C)CO)C(=O)Cc2cc(NC(=O)Nc3ccc(F)cc3)ccc2O[C@@H]1CN(C)Cc1ccc(Cl)c(Cl)c1	nt	nt	i	nt	nt	nt	nt	nt
COc1ccc(NC(=O)c2ccc3c(c2)OCO3)cc1	i	19	i	i	i	i	27	14
C[C@H](CO)N1C[C@H](C)[C@@H](CN(C)S(=O)(=O)c2cccs2)Oc2c(NC(=O)c3cnccn3)cccc2C1=O	nt	nt	i	nt	nt	nt	nt	nt
CC(O)CNC(=S)Nc1ccccc1 (configuration not stated)	i	23	i	i	i	i	i	i
C[C@H](CO)N1C[C@H](C)[C@@H](CN(C)S(=O)(=O)c2cn(C)cn2)OCCCC[C@H](C)Oc2ccc(NS(C)(=O)=O)cc2C1=O	nt	nt	i	nt	nt	nt	nt	nt
CCOc1ccc(C(=O)Nc2cc(C)ccn2)cc1	i	50	65	-57	i	i	75	58
CCc1ccc(S(=O)(=O)/N=C2/C=C(Sc3ncn[nH]3)C(=O)c3ccccc32)cc1	102	88	nt	i	nt	81	33	34
Cc1ccccc1Cn1c(=N)n(CC(O)c2ccco2)c2ccccc21 (configuration not stated)	i	i	nt	i	i	i	nt	nt
COc1ccccc1N/C=C/c1onc(C)c1[N+](=O)[O-]	i	39	73	i	i	i	78	71
COC(=O)c1c(NC(=O)c2ccccc2)sc2c1CC(C)(C)NC2(C)C	i	i	i	i	i	i	nt	nt
COc1ccc(CC(=O)Oc2cc(C)ccc2C)cc1	i	17	i	i	i	i	i	i
C=CCn1cnc2c(c1=O)c1nc3ccccc3nc1n2-c1ccc(C)cc1	nt	i	i	nt	i	nt	nt	nt
O=C(Nc1ccc(F)c(F)c1)c1ccc(-n2cncn2)c([N+](=O)[O-])c1	i	nt	i	i	i	i	nt	nt
O=S(=O)(/C(=C/c1ccc(C(F)(F)F)cc1)c1nc2ccccc2[nH]1)c1ccccc1	106	i	?	-64	nt	84	nt	nt
C[C@H](CO)N1C[C@H](C)[C@H](CN(C)C(=O)Nc2ccc(F)cc2)Oc2ccc(NC(=O)Nc3cccc4ccccc34)cc2C1=O	nt	nt	i	nt	nt	nt	nt	nt
c1ccc(-c2noc(-c3ccncc3)n2)nc1	i	18	nt	i	i	i	18	i

Bioassay records: PubChem, several laboratories
